Source: PubChem BioAssay (Buhrlage Lab, Dana-Farber Cancer Institute and Novartis Institutes for BioMedical Research (Cambridge, Mass))
An excerpt weighted towards active compounds, which were near 13% of everything screened.
USP10 block = blocks human USP10 ubiquitin-rhodamine cleavage | inhibition, % at 20 µM | AID 1645856 | 1.1% of 47,000 active | Q14694 | purified USP10, Ub-rhodamine fluorescence, 60 min
USP30 inh = human USP30 deubiquitinase inhibition; Q70CQ3; AID 1645860; 5.3% of 47,000 active; inhibition, % at 25 µM; purified USP30, Ub-rhodamine cleavage fluorescence
UCHL1 inh = inhibitors of human UCHL1 deubiquitinase | P09936 | purified UCHL1, Ub-rhodamine cleavage fluorescence | inhibition, % at 20 µM | 0.2% of 47,000 active | AID 1645859
USP17 inh = human USP17-like deubiquitinase inhibition. purified USP17, Ub-rhodamine cleavage fluorescence, 3 h. 6.5% of 47,000 active. AID 1645855. inhibition, % at 50 µM
Target sequence (A8MUK1 whole entry, looked up): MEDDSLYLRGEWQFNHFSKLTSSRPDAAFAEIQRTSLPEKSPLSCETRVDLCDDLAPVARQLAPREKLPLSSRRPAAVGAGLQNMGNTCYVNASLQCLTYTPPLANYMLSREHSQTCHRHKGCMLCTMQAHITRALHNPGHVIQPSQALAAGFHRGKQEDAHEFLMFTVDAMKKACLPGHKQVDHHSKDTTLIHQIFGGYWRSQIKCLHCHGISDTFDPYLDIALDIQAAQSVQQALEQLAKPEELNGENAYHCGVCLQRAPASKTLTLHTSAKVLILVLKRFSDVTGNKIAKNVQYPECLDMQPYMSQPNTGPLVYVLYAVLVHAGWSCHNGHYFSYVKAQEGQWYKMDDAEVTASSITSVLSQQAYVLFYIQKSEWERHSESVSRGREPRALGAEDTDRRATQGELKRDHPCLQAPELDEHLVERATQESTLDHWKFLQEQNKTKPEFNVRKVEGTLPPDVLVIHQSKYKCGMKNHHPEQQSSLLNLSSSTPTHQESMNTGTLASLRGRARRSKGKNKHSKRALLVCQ
USP7 inh = human USP7 deubiquitinase inhibition | purified USP7, Ub-rhodamine cleavage fluorescence | inhibition, % at 20 µM | 0.3% of 47,000 active
USP8 block = inhibitors of human USP8 deubiquitinase | P40818 | purified USP8, Ub-rhodamine cleavage fluorescence, 30 min | inhibition, % at 20 µM | 4.2% of 47,000 active | AID 1645853
An asterisk follows results filed as active. Rule as the data show it: active = inhibition above about 30%; inactive = the rest.

For O=C(CCn1c(=O)c2ccccc2n(CC(=O)Nc2ccc3c(c2)OCCO3)c1=O)NCCc1ccccc1 the results were USP10 block 20.8, USP30 inh 3.8, UCHL1 inh -1.0, USP17 inh 48.5*, USP7 inh 4.0 and USP8 block 5.9.
`Cc1cc(-c2ccc(S(=O)(=O)NCc3ccc4c(c3)OCO4)s2)on1` gave USP10 block 5.5, USP30 inh -41.4, UCHL1 inh 2.8, USP17 inh 16.0, USP7 inh 6.9 and USP8 block 17.7.
Screening O=C(Cn1c(=O)n(Cc2ccc3c(c2)OCO3)c(=O)c2ccccc21)Nc1ccc2c(c1)OCCO2 returned USP10 block 13.2, USP30 inh -4.7, UCHL1 inh 0.0, USP17 inh 0.0, USP7 inh 2.5 and USP8 block -1.8.
Screening Cc1ccc(NC(=O)CC2C(=O)N(Cc3ccccc3)c3nc4ccccc4n32)cc1 (configuration not stated) returned USP10 block 2.1, USP30 inh 2.3, UCHL1 inh 7.1, USP17 inh 32.3*, USP7 inh -5.9 and USP8 block 0.7.
For Cc1nc(COc2ccccc2)sc1C(=O)NC1CCCC1 the results were USP10 block -1.8, USP30 inh 15.1, UCHL1 inh 0.8, USP17 inh 39.4*, USP7 inh -2.6 and USP8 block 15.3.
For COc1cc(C2CC(=O)Nc3nc(C)[nH]c(=O)c32)cc(OC)c1O (configuration not stated) the results were USP10 block -1.3, USP30 inh -9.9, UCHL1 inh -3.6, USP17 inh -21.8, USP7 inh -2.9 and USP8 block -130.1.
Cc1ccc(-n2ncc(C(=O)NCc3cccc(Cl)c3)c2C2CCNCC2)cc1Cl was read as USP10 block -0.2, USP30 inh 43.9*, UCHL1 inh 2.5, USP7 inh -0.8 and USP8 block -161.2.
Screening FC(F)(F)c1cccc(-c2nc(-c3ccccn3)no2)c1 returned USP10 block -2.9, USP30 inh 10.4, UCHL1 inh 0.3, USP17 inh 3.0, USP7 inh -3.1 and USP8 block -0.3.
`Cc1nc(-c2ccccc2F)sc1C(=O)Nc1cccnc1` gave USP10 block -1.8, USP30 inh -102.2, UCHL1 inh 0.3, USP17 inh 53.6*, USP7 inh 1.3 and USP8 block 26.6.
`O=C(O)C1CCC1C(=O)N1CCN(c2ccc(C(F)(F)F)cn2)CC1` (configuration not stated) gave USP10 block 0.1, USP30 inh 3.0, UCHL1 inh 0.1, USP17 inh 11.3, USP7 inh 0.5 and USP8 block 12.1.
`CN(C=C1NC(=O)c2ccccc2N1)CC(=O)Nc1ccc(Cl)c(Cl)c1` gave USP10 block 2.1, USP30 inh -12.8, UCHL1 inh 3.6, USP17 inh -2.0, USP7 inh -24.4 and USP8 block -34.3.
For NC(=O)C(OC(=O)CSc1ccccc1)c1ccccc1 (configuration not stated) the results were USP10 block 3.3, USP30 inh 32.0*, UCHL1 inh 2.3, USP17 inh 10.7, USP7 inh 0.3 and USP8 block 24.8.
COc1cc(C)c(Cl)cc1S(=O)(=O)N1CCN(c2nc(C)cc(N(C)C)n2)CC1 was read as USP10 block 2.3, USP30 inh -14.6, UCHL1 inh 11.1, USP17 inh -15.9, USP7 inh 17.4 and USP8 block -13.2.
Cc1ccc(NC(=O)C2C3C=CC4(O3)C2C(=O)N(C2CCCCCC2)C4C(=O)NC2CCCCC2)cc1Cl (configuration not stated) was read as USP10 block 13.7, USP30 inh 2.2, UCHL1 inh -1.6, USP17 inh 48.8*, USP7 inh -64.2 and USP8 block 10.8.
`Cc1ccc(CNc2cnc3cc(S(=O)(=O)N4CCCCC4)ccc3n2)cc1` gave USP10 block -3.3, USP30 inh -183.0, UCHL1 inh -15.4, USP17 inh -42.4, USP7 inh -14.0 and USP8 block -8.7.
`O=C(NCc1ccco1)c1cccnc1-c1nc2ccccc2s1` gave USP10 block -0.2, USP30 inh -12.6, UCHL1 inh 5.7, USP17 inh 3.0, USP7 inh -9.7 and USP8 block 32.7*.
c1ccc(CN(Cc2ccccc2)c2ncnc3c2cnn3-c2ccccc2)cc1 was read as USP10 block 7.0, USP30 inh 9.4, UCHL1 inh 3.2, USP17 inh 0.6, USP7 inh 5.7 and USP8 block 1.1.
Cc1ccc(NC(=O)CC(NCCc2ccccc2)C(=O)O)cc1 (configuration not stated) was read as USP10 block 0.1, USP30 inh 4.0, UCHL1 inh -4.3, USP17 inh -7.0, USP7 inh -0.6 and USP8 block -0.4.
For Cc1cc2nc(C)c(C/C=C/c3ccccc3)c(=O)n2[nH]1 the results were USP10 block 4.0, USP30 inh 35.3*, UCHL1 inh 0.9, USP17 inh 22.1, USP7 inh 4.7 and USP8 block -35.7.
`Cc1ccc(CNC(=O)c2cnc(-c3ccccc3)nc2-c2ccncc2)cc1C` gave USP10 block -13.9, USP30 inh -14.1, UCHL1 inh -6.5, USP17 inh 14.1, USP7 inh 0.5 and USP8 block 26.3.
`COc1ccc(Cn2c(CO)cnc2SCC(=O)Nc2cc(C)cc(C)c2)cc1` gave USP10 block 1.7, USP30 inh -14.9, UCHL1 inh 1.4, USP17 inh -19.3, USP7 inh -5.5 and USP8 block 5.7.
Screening Cc1c(NC(=O)/C=C/c2cccc(Cl)c2Cl)cccc1-n1cnnn1 returned USP10 block 20.0, USP30 inh 43.3*, UCHL1 inh 3.0, USP17 inh 25.5, USP7 inh 17.2 and USP8 block 80.4*.
For COc1ccccc1CNC(=O)c1cc(OCc2ccccc2)nc2ccccc12 the results were USP10 block -1.4, UCHL1 inh 5.9, USP17 inh 57.1*, USP7 inh 5.9 and USP8 block -4.8.
`C=C1CCC2[C@](C)(CCC[C@]2(C)C(=O)OC)[C@H]1CCc1ccoc1CNC(CCSC)C(=O)O` (some centres not stated) gave USP10 block -7.6, USP30 inh -60.0, UCHL1 inh -7.4, USP17 inh 28.1, USP7 inh 1.7 and USP8 block 43.1*.
Cc1cc(C)cc(N(CC(=O)NCc2ccc3c(c2)OCO3)C(=O)c2ccc3c(c2)OCCO3)c1 was read as USP10 block 9.0, USP30 inh 35.7*, UCHL1 inh 4.8, USP17 inh 23.9, USP7 inh 2.3 and USP8 block 12.6.
For COc1ccc(-c2cc3nc([C@H](C)NC(=O)CC4CCCC4)nn3cn2)cc1 the results were USP10 block 25.9, USP30 inh 7.9, UCHL1 inh 2.2, USP17 inh 18.2, USP7 inh 16.4 and USP8 block 2.6.
`Cn1c(=O)c2c(ncn2CC(=O)OCC(=O)Nc2cccc(Cl)c2)n(C)c1=O` gave USP10 block 2.3, USP30 inh 5.3, UCHL1 inh -0.6, USP17 inh 5.0, USP7 inh 1.5 and USP8 block 15.1.
